Test results as given in PubChem BioAssay (NCI).
This is part of a sample that, as a whole, favours compounds with a hit. Of some 83,000 tested, about 20% had one in any assay.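 Interpretation: 100, growth as untreated; towards 0, rising growth inhibition; 0, no net growth; 0 to -100, cell death. Compounds scoring below 10 were considered active.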 The source made the active and inactive calls.

Columns and labels:
Assay in all cases: NCI-60 one-dose screen, 48 h (100 = growth as untreated, 0 = no growth, -100 = all killed)
Details in all cases: 10 µM unless noted
[1] = test system: HCT-15 colon
[2] = test system: HT29 colon
[3] = test system: SNB-75 CNS
[4] = test system: SNB-19 CNS
[5] = test system: U251 CNS
[6] = test system: PC-3 prostate
[7] = test system: SK-MEL-5 melanoma
[8] = test system: UACC-62 melanoma
[9] = test system: LOX IMVI melanoma
[10] = test system: SK-MEL-28 melanoma

Measured: growth

CCSc1nnc(Nc2ccc(C(C)C)cc2)s1
inactive: [1] 48% | [2] 28.9% | [3] 102% | [4] 98.4% | [5] 66% | [6] 109% | [7] 78.9% | [8] 78.1% | [9] 82.5% | [10] 110%

Cc1oc2ncnc(Nc3ccccc3)c2c1C(=O)NCCO
inactive: [1] 98.1% | [2] 106% | [3] 90.7% | [4] 93.9% | [5] 102% | [6] 107% | [7] 97.5% | [8] 86.2% | [9] 95.4% | [10] 98.9%

COc1ccc(-c2nnc(COc3ccc(NC(=O)Nc4ccc(Cl)c(C(F)(F)F)c4)cc3F)o2)cc1
inactive: [3] 15.6% | [4] 21.7% | [7] 12.3% | [8] 19.2%
active: [1] 8.08% | [2] 9.28% | [5] -26.6% | [6] -8.78% | [9] 1.05% | [10] 1.13%

COc1ccc(C2NC3=C(CCCC3)C(C#N)(C#N)C2(C#N)C#N)cc1 (stereo not given)
inactive: [1] 65.9% | [2] 79.9% | [3] 88.6% | [4] 88.5% | [5] 107% | [6] 104% | [7] 101% | [8] 75.4% | [9] 91.8% | [10] 106%

Cc1cccc(-n2c(C)nc3ccc(NC(=O)NCCCl)cc3c2=O)c1
inactive: [1] 93.8% | [2] 106% | [3] 77.5% | [4] 101% | [5] 100% | [6] 93.5% | [7] 102% | [8] 103% | [9] 95.6% | [10] 113%

O=C(Nc1cccc(C(F)(F)F)c1)Nc1ccc(OCc2nnc(-c3ccccc3)o2)c(F)c1
inactive: [1] 26.7% | [2] 43.2% | [3] 19.2% | [4] 46.6% | [5] 29.5% | [7] 56.2% | [8] 41.4% | [9] 46.8% | [10] 62.5%
active: [6] 5.14%

O=S(=O)(NCCNc1nccc(-c2c(-c3ccccc3)nc3sccn23)n1)c1ccc(O)cc1
active: [7] 7.89%
inactive: [1] 47.9% | [2] 21.4% | [3] 28.7% | [4] 56.5% | [5] 41.5% | [6] 57.9% | [8] 52.4% | [9] 31.4% | [10] 47.6%

CCOc1ccc(/C=C/C=N/NC(N)=S)cc1
inactive: [1] 58.4% | [2] 62.1% | [3] 80.9% | [4] 95.8% | [5] 90.1% | [6] 94.1% | [7] 96% | [8] 81.9% | [9] 77.4% | [10] 102%

Cc1ccc2c(c1)C(=O)C(c1c(-c3[nH]c(=O)c4ccc(C)cc4c3O)c(O)c3ccccc3c1O)=NC2=O
active: [5] -16.2% | [6] 2.45%
inactive: [1] 13.7% | [2] 21.7% | [3] 14.4% | [4] 26.3% | [7] 25.8% | [8] 29.5% | [9] 12.1% | [10] 34.9%

COc1cc(/C=C/C(=O)c2ccccc2O)ccc1OCCCOc1cc2c(cc1OC)C(=O)N1CCC[C@H]1C=N2
active: [1] -3.51% | [2] -41.4% | [3] -57.7% | [4] -1.67% | [5] -74.7% | [7] -76.5% | [8] -82.4% | [9] -60.8% | [10] -64.3%
inactive: [6] 10.7%

COC(=O)CCCCCCN=Cc1c(O)c(O)c(C(C)C)c2cc(C)c(-c3c(C)cc4c(C(C)C)c(O)c(O)c(C=NCCCCCCC(=O)OC)c4c3O)c(O)c12
active: [2] 6.88%
inactive: [1] 13.1% | [3] 59.4% | [4] 17.6% | [5] 11.5% | [6] 16% | [7] 43.4% | [8] 17.7% | [9] 21.4% | [10] 36.1%

COc1cc(-c2cc(/C=C3\CCCCC3=O)[nH]n2)cc(OC)c1OC
inactive: [1] 94.1% | [2] 100% | [3] 85.8% | [4] 97.5% | [5] 92.2% | [6] 89.2% | [7] 92.8% | [8] 106% | [9] 93.8% | [10] 114%

Cc1c(C2=NNC(c3ccc4c(c3)OCO4)C2)[n+]([O-])c2ccccc2[n+]1[O-] (stereo not given)
inactive: [1] 103% | [2] 110% | [3] 88.9% | [4] 103% | [5] 110% | [6] 96% | [7] 97.9% | [8] 118% | [9] 96.1% | [10] 113%

NS(=O)(=O)c1ccc(NCC(=O)Nc2ccc(-c3nc4ccccc4s3)cc2)cc1
inactive: [1] 46.6% | [2] 74.5% | [3] 69.5% | [4] 74.3% | [5] 71.3% | [6] 64.7% | [7] 71.3% | [8] 38% | [9] 13.1% | [10] 99.4%

COC1=CC(c2ccc[nH]2)=N/C1=C\c1[nH]c(C)c(C(=O)CCCCC(=O)NCc2ccccc2)c1C
inactive: [3] 21.7% | [4] 77.1% | [5] 10.6% | [7] 43.9% | [8] 89.4% | [10] 140%
active: [1] -19.5% | [2] -49% | [6] -13.9% | [9] -56.3%

NC(CC(N)C(=O)O)C(=O)O (stereo not given)
inactive: [1] 88.4% | [2] 84.4% | [3] 88.4% | [4] 108% | [5] 93.8% | [6] 92.2% | [7] 85% | [8] 98% | [9] 99.4% | [10] 90.1%

Cc1c(C(=O)NCc2ccccc2)[n+](=O)c2cc(F)ccc2n1[O-]
inactive: [1] 111% | [2] 94.4% | [3] 76.7% | [4] 108% | [5] 102% | [6] 81.9% | [7] 86.7% | [8] 104% | [9] 97.4% | [10] 91.3%

CCSc1nnc(NC(=O)Cc2ccc(Cl)cc2)s1
inactive: [1] 98.3% | [2] 114% | [3] 106% | [4] 97.4% | [5] 98.7% | [6] 101% | [7] 107% | [8] 97% | [9] 97.1% | [10] 113%

CCCCCCCCCCn1cc[n+](C)c1
inactive: [1] 82% | [2] 12.3% | [4] 45.5% | [5] 21.7% | [8] 31.1% | [9] 23.9% | [10] 34.9%
active: [3] -10.6% | [6] 6.6% | [7] -33.1%

CCn1cc(C2NC(=O)c3cc(F)ccc3N2)c2cccc(Cl)c21 (stereo not given)
active: [1] 9.89% | [2] 3.35% | [3] -24.9% | [5] -14.2%
inactive: [4] 34.3% | [6] 22.3% | [7] 19.3% | [8] 28.2% | [9] 16.5% | [10] 58.2%

CCC#CC[C@H]1C/C=C2/C(=O)C=C[C@@H]2C/C=C\CCCC(=O)O1
active: [1] -6.01% | [2] -15.8% | [5] -11.2% | [6] -19.7% | [7] -85.6% | [8] -17.6% | [9] -55.8% | [10] 1.63%
inactive: [3] 38.7% | [4] 37.3%

O=C1OC(c2ccccc2)=N/C1=C\c1ccc([N+](=O)[O-])cc1
inactive: [1] 104% | [2] 98.8% | [3] 84.8% | [4] 107% | [5] 102% | [6] 94.4% | [7] 99.2% | [8] 95.5% | [9] 96.9% | [10] 102%

CCn1cc(C(=O)O)c(=O)c2cc(F)c(N3CCN(S(=O)(=O)c4cccc5ccccc45)CC3)cc21
inactive: [1] 11.1% | [3] 14.1% | [4] 28.8% | [5] 14.2% | [8] 31.2% | [10] 59.2%
active: [2] 3.96% | [6] 7.82% | [7] -46% | [9] -39%

CCN1C(=O)/C(=c2\sc3n(c2=O)C2C(NN=3)N(CC)C(=S)N2CC)c2ccccc21 (stereo not given)
inactive: [1] 100% | [2] 111% | [3] 84.6% | [4] 97.2% | [5] 97.3% | [6] 94% | [7] 103% | [8] 97.8% | [9] 98.4% | [10] 108%

Cc1ccc(C2=NN(c3ccc(S(N)(=O)=O)cc3)C(c3cn(-c4ccccc4)nc3-c3ccccc3)C2)cc1 (stereo not given)
inactive: [1] 74.3% | [2] 46.3% | [3] 81.6% | [4] 87% | [5] 77.4% | [6] 32.3% | [7] 100% | [8] 83.5% | [9] 91.2% | [10] 116%

CN(C)CCCNC(=O)C(c1ccccc1)c1ccccc1
inactive: [1] 104% | [2] 95.9% | [3] 94.5% | [4] 97.3% | [5] 98.2% | [6] 99.1% | [7] 103% | [8] 98.8% | [9] 89.3% | [10] 109%
